Sampled rows, rich in hits. Any-hit rate of the full collection: about 3.3%.
Mcl1 Bid PPI: Mcl-1/Bid interaction inhibition. 220,000 compounds, 0.97% hits. TR-FRET Mcl-1/Bid-Dy647 peptide binding, 1536-well. inhibition, % at 21.7 µM. AID 1021;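 active means compounds that cut the binding signal by more than half at the single screening dose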;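 further: His-tagged Mcl-1 with europium anti-His antibody binding Bid BH3 peptide; 0% = Mcl-1 plus peptide wells and 100% = peptide-only wells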
Target sequence (Q07820 whole entry, looked up): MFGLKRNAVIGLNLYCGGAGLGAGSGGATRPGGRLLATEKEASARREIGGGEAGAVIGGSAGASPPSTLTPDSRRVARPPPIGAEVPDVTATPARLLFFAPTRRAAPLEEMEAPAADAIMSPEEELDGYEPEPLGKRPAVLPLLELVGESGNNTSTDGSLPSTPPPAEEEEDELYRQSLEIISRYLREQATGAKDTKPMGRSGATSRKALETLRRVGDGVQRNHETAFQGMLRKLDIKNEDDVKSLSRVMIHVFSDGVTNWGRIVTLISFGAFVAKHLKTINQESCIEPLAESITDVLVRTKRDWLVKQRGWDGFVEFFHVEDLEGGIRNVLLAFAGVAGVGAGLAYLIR
14-3-3 Bad inh: disrupts binding of bovine 14-3-3 zeta to phospho-Bad peptide; P63103; inhibition, % at 21.7 µM; AID 781; 220,000 compounds, 0.71% hits; TR-FRET 14-3-3zeta/Dy647-pBad peptide displacement, 1 h;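 active means inhibition above about 70%, limit read from the data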;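 further: 0% = full 14-3-3 plus peptide FRET controls and 100% = background without 14-3-3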
Target sequence (P63103 whole entry, looked up): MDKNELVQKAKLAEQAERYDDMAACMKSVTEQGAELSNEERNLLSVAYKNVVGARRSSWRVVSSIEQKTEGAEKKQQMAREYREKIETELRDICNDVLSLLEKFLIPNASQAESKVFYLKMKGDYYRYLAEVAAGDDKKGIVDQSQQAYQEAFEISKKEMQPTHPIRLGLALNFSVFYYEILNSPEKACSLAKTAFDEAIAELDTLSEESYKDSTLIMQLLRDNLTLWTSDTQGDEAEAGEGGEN
eIF4E-4G inh: inhibitors of eIF4E and eIF4G interaction in translation initiation. AID 782. P63073+Q04637. inhibition, % at 21.7 µM. 220,000 compounds, 0.37% hits. TR-FRET eIF4E-eIF4GI(517-606) binding, 2 h;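 further: 0% = full FRET control wells and 100% = background wells lacking eIF4GI fragment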
p47phox inh: blocks human p47phox regulatory protein of NADPH oxidases. p47phox/p22phox peptide binding, fluorescence polarization, 2 h. AID 1274. inhibition, % at 24.7 µM. 220,000 compounds, 0.53% hits;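 further: 0% = p47phox with labelled peptide and 100% = labelled peptide alone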
Mcl1 Noxa PPI: Mcl-1/Noxa interaction inhibition; AID 1022; inhibition, % at 21.7 µM; TR-FRET Mcl-1/Noxa peptide binding, 2 h; 220,000 compounds, 1.5% hits;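 active means compounds that cut the protein-peptide binding signal by more than 50% relative to plate controls in a single-dose test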;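 further: His-tagged Mcl-1 with rhodamine Noxa BH3 peptide and terbium anti-His antibody; 0% = Mcl-1 plus Noxa peptide wells and 100% = peptide-only wells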
Bim-Mcl-1: inhibitors of Bim-Mcl-1 interaction, human. Q07820. Bead-based flow cytometry, Bim peptide-Mcl-1 binding. inhibition, % at 10 µM. 190,000 compounds, 0.1% hits. AID 1009; in the data active means inhibition above about 40%;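 further: 0% = no compound tracer wells and 100% = peptide blocker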
* marks the source's active call; other numbers are inactive results; [ ] = dose if it differs, or a comment.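 How the source made its calls, unless noted: active means inhibition above about 30% (limit read from the data); inactive means the rest.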

What do the screens show for `S=c1[nH]nc(-c2ccc3ccccc3n2)o1`?
Mcl1 Bid PPI: -28; 14-3-3 Bad inh: 82*[fluorescence artefact?]; eIF4E-4G inh: -3; p47phox inh: -5; Mcl1 Noxa PPI: 26; Bim-Mcl-1: 1

How did Cc1ccc(-c2nc3ccccc3[nH]2)cc1NC(=O)c1ccc2c(c1)OCO2 do in these assays?
Mcl1 Bid PPI: -1; 14-3-3 Bad inh: -4; eIF4E-4G inh: -9; p47phox inh: -10; Mcl1 Noxa PPI: 22; Bim-Mcl-1: -3

What do the screens show for `COc1cc(C(CC(=O)O)n2cnnn2)ccc1OC(C)C` (centres undefined)?
Mcl1 Bid PPI: -15; 14-3-3 Bad inh: -19; eIF4E-4G inh: 2; p47phox inh: -12; Mcl1 Noxa PPI: 14; Bim-Mcl-1: 0

What do the screens show for `C(=N\Nc1nc(Nc2ccccc2)nc(N2CCCCC2)n1)/c1ccco1`?
Mcl1 Bid PPI: -20; 14-3-3 Bad inh: -9; eIF4E-4G inh: -2; p47phox inh: 135*; Mcl1 Noxa PPI: 21; Bim-Mcl-1: 0

What do the screens show for `Nc1c(C(=O)NCCc2ccc(Cl)cc2)sc2ccc(S(=O)(=O)N3CCCCC3)cc12`?
Mcl1 Bid PPI: -28; 14-3-3 Bad inh: -13; eIF4E-4G inh: -1; p47phox inh: -5; Mcl1 Noxa PPI: 2; Bim-Mcl-1: -3

How did O=S(=O)(O)c1nc2ccccc2n1Cc1ccccc1 do in these assays?
Mcl1 Bid PPI: 0; 14-3-3 Bad inh: 71*; eIF4E-4G inh: -2; p47phox inh: -18; Mcl1 Noxa PPI: -1; Bim-Mcl-1: 4

Results for CSc1ccccc1NC(=O)CN1CCCCC1 ?
Mcl1 Bid PPI: -18; 14-3-3 Bad inh: -10; eIF4E-4G inh: 2; p47phox inh: -3; Mcl1 Noxa PPI: -2; Bim-Mcl-1: 0

What do the screens show for `O=C(Cc1cccs1)Nc1nnc(-c2ccncc2)s1`?
Mcl1 Bid PPI: -1; 14-3-3 Bad inh: 2; eIF4E-4G inh: 15; p47phox inh: -16; Mcl1 Noxa PPI: 12; Bim-Mcl-1: 0

What do the screens show for `Cc1[nH]n(-c2ncc(-c3ccc(Cl)cc3)s2)c(=O)c1C(c1ccc(Cl)cc1)C(C#N)C#N` (centres undefined)?
Mcl1 Bid PPI: 51*; 14-3-3 Bad inh: -23; eIF4E-4G inh: 3; p47phox inh: -28; Mcl1 Noxa PPI: 92*; Bim-Mcl-1: 1

Results for CCCCc1[nH]nc2c1C1(C(=O)N(CC)c3ccccc31)C(C#N)=C(N)O2 (centres undefined) ?
Mcl1 Bid PPI: 0; 14-3-3 Bad inh: -10; eIF4E-4G inh: -9; p47phox inh: -30; Mcl1 Noxa PPI: 106*; Bim-Mcl-1: -2

Results for CC1=Nc2cccc([N+](=O)[O-])c2NC(=O)C1 ?
Mcl1 Bid PPI: -9; 14-3-3 Bad inh: 5; eIF4E-4G inh: -1; p47phox inh: 6; Mcl1 Noxa PPI: 17; Bim-Mcl-1: -3

Results for CCCC1=[N+](CC(=O)c2ccc(C)cc2)CCn2cccc21 ?
Mcl1 Bid PPI: -14; 14-3-3 Bad inh: -7; eIF4E-4G inh: 3; p47phox inh: -12; Mcl1 Noxa PPI: 0; Bim-Mcl-1: 0

How did COC(=O)c1cc(=O)n(Cc2ccc(F)cc2)c(=Nc2ccccc2)s1 do in these assays?
Mcl1 Bid PPI: -21; 14-3-3 Bad inh: 1; eIF4E-4G inh: 0; p47phox inh: 6; Mcl1 Noxa PPI: 52*

What do the screens show for `COc1ccccc1NC(=O)CSCC(N)=O`?
Mcl1 Bid PPI: 6; 14-3-3 Bad inh: 4; eIF4E-4G inh: -5; p47phox inh: -7; Mcl1 Noxa PPI: -15; Bim-Mcl-1: -4

Results for Cc1ccc(/C=N/n2cc(-c3ccccc3)[nH]c2=S)s1 ?
Mcl1 Bid PPI: -47; 14-3-3 Bad inh: -11; eIF4E-4G inh: -4; p47phox inh: -12; Mcl1 Noxa PPI: 54*; Bim-Mcl-1: -8

Results for O=C1CN(C(=O)c2ccc(Cl)c(S(=O)(=O)N3CCc4ccccc43)c2)c2ccccc2N1 ?
Mcl1 Bid PPI: -48; 14-3-3 Bad inh: 1; eIF4E-4G inh: 8; p47phox inh: -25; Mcl1 Noxa PPI: 3

What do the screens show for `Cc1cc(=O)oc2cc(OCc3ccc(C(=O)N4CCN(c5ccc([N+](=O)[O-])cc5)CC4)cc3)ccc12`?
Mcl1 Bid PPI: -5; 14-3-3 Bad inh: -8; eIF4E-4G inh: -2; p47phox inh: -21; Mcl1 Noxa PPI: 0; Bim-Mcl-1: 0

What do the screens show for `Cc1c(N(C(=O)c2ccccn2)C2(C(=O)NC3CCCC3)CCCCC2)c(=O)n(-c2ccccc2)n1C`?
Mcl1 Bid PPI: -14; 14-3-3 Bad inh: -3; eIF4E-4G inh: -1; p47phox inh: 16; Mcl1 Noxa PPI: 1; Bim-Mcl-1: 1

What do the screens show for `CN(C)c1ccc(-c2n[nH]c(=S)n2-c2ccccc2)cc1`?
Mcl1 Bid PPI: -36; 14-3-3 Bad inh: -2; eIF4E-4G inh: -8; p47phox inh: -9; Mcl1 Noxa PPI: 51*; Bim-Mcl-1: -3

Results for Clc1ccc(N/N=C/c2ccncc2)cc1Cl ?
Mcl1 Bid PPI: -39; 14-3-3 Bad inh: 1; eIF4E-4G inh: -7; p47phox inh: -1; Mcl1 Noxa PPI: 51*; Bim-Mcl-1: 0

How did O=C(CS(=O)(=O)Cc1ccccc1)Nc1nc2ccccc2s1 do in these assays?
Mcl1 Bid PPI: -21; 14-3-3 Bad inh: -4; eIF4E-4G inh: -2; p47phox inh: 56*; Mcl1 Noxa PPI: 7; Bim-Mcl-1: -1

Results for CCOC(=O)c1c(CSc2ccc(C)cc2)oc2ccc(O)cc12 ?
Mcl1 Bid PPI: -9; 14-3-3 Bad inh: -5; eIF4E-4G inh: 19; p47phox inh: -11; Mcl1 Noxa PPI: 24; Bim-Mcl-1: -4

What do the screens show for `O=c1c(-c2ccc(O)cc2)coc2cc(O)cc(O)c12`?
Mcl1 Bid PPI: -66; 14-3-3 Bad inh: 0; eIF4E-4G inh: -25; p47phox inh: 4; Mcl1 Noxa PPI: 2

How did Cc1cc(C2=NNC(=NC3CC3)SC2)c(C)n1-c1c(C)n(C)n(-c2ccccc2)c1=O do in these assays?
Mcl1 Bid PPI: 7; 14-3-3 Bad inh: 15; eIF4E-4G inh: 5; p47phox inh: 13; Mcl1 Noxa PPI: 52*; Bim-Mcl-1: -2

What do the screens show for `COc1cc(NC(=O)COC(=O)c2ccc(C)c(S(=O)(=O)N3CCCCC3)c2)c(C)cc1[N+](=O)[O-]`?
Mcl1 Bid PPI: -19; 14-3-3 Bad inh: -3; eIF4E-4G inh: -5; p47phox inh: -24; Mcl1 Noxa PPI: 13; Bim-Mcl-1: -5

How did COCCCNCCOCCOc1ccc(Cl)cc1C(C)(C)C do in these assays?
Mcl1 Bid PPI: -12; 14-3-3 Bad inh: 2; eIF4E-4G inh: -3; p47phox inh: 10; Mcl1 Noxa PPI: 26; Bim-Mcl-1: -1

What do the screens show for `O=C(Nc1ccc([N+](=O)[O-])cc1)Nc1ccc(N2CCOCC2)c2nonc12`?
Mcl1 Bid PPI: 48; 14-3-3 Bad inh: 18; eIF4E-4G inh: -5; p47phox inh: -19; Mcl1 Noxa PPI: 94*; Bim-Mcl-1: -1

How did O=C(NC1CCCC1)c1cnc2n(c1=O)CCS2 do in these assays?
Mcl1 Bid PPI: 10; 14-3-3 Bad inh: -7; eIF4E-4G inh: 95*[fluorescence artefact?]; p47phox inh: -7; Mcl1 Noxa PPI: -5; Bim-Mcl-1: 3

What do the screens show for `CCN1C(=O)/C(=C\c2ccc(-c3ccc([N+](=O)[O-])cc3OC)o2)SC1=Nc1cccc(C(=O)O)c1`?
Mcl1 Bid PPI: 70*; 14-3-3 Bad inh: 60; eIF4E-4G inh: 64*; p47phox inh: -12; Mcl1 Noxa PPI: 98*; Bim-Mcl-1: -6

From PubChem
